BoNT-A LC inh2 – blocks Botulinum neurotoxin A light chain protease; inhibition, % at 10 µM; multiplex microsphere protease substrate cleavage, flow cytometry; actives 0.17% (n = 360,000); note: plate controls were buffer without enzyme for full effect and enzyme alone for no effect
BoNT-F LC inh – blocks Botulinum neurotoxin F light chain protease | Multiplex microsphere protease cleavage assay, flow cytometry | inhibition, % at 10 µM | actives 0.22% (n = 360,000) | AID 588497; in the data active = inhibition above about 35%, passing the limit was not always enough; inconclusive = no clear call, values can overlap the other calls; note: plate controls were buffer without enzyme for full effect and enzyme alone for no effect
Anthrax LF prot – blocks Bacillus anthracis lethal factor protease. P15917. actives 0.12% (n = 360,000). AID 588501. inhibition, % at 10 µM. multiplex microsphere protease cleavage assay, LF; note: plate controls were buffer without enzyme for full effect and enzyme alone for no effect
Autofluor counter – flagged as autofluorescent in microsphere protease counterscreen. actives 3.1% (n = 360,000). fluorescence intensity (no concentration beside the values). AID 624483. compound autofluorescence counterscreen, microsphere flow cytometry; stronger effect = higher value; in the data active = fluorescence intensity above about 16000; inconclusive = no clear call, values can overlap the other calls
Numbers without * were called inactive; ? = inconclusive; ! = not active in a repeat. In the library only some 3.5% were active in any assay of this set; here they are far more common. Cut-off read from the data, not from the text of the source, unless noted: active = inhibition above about 30%; inconclusive = no clear call, values can overlap the other calls; inactive = below that.

SMILES	BoNT-A LC inh2	BoNT-F LC inh	Anthrax LF prot	Autofluor counter
CNC(=S)N(CCCN(C)C)Cc1cc2cc3c(cc2[nH]c1=O)OCCO3	0.7	11.4	-17.8	3112
Cc1nc2nc(C)c(CCC(=O)NCc3ccc4c(c3)OCO4)c(C)n2n1	?	-9.7	-3.1	17817*
O=C(O)C1CCCCC1C(=O)NCCc1ccccc1 (stereo not drawn)	1.2	1.3	-11.4	15725
CC1CCN(C(=O)C2c3ccccc3C(=O)N3CCc4ccccc4C23)CC1 (stereo not drawn)	2.6	0.8	-0.2	22497*
COC(=O)c1ccc(NC(=O)CN2C(=O)C3C4C=CC(C4)C3C2=O)cc1 (stereo not drawn)	-2.6	-3.0	-0.6	17210*
O=C(C(Cl)Cl)N1c2ccccc2OCC1c1ccccc1 (stereo not drawn)	?	-2.7	-1.3	22852*
O=C(CN1CCN(Cc2cccc3ccccc23)CC1)NCCc1ccccc1	-2.7	-26.5	-0.9	3930
O=C1CC(NS(=O)(=O)c2cccnc2)CN1c1cccc(F)c1 (stereo not drawn)	1.8	0.8	-1.0	5010
CCSc1ccccc1C(=O)N1CCN(Cc2ccc3c(c2)OCO3)CC1	3.2	-0.2	-8.6	22336*
Cc1ccc(NC(=O)C2CCCN(c3ncccn3)C2)cc1C (stereo not drawn)	-0.2	2.7	-0.6	3288
COC(=O)N1CCN(c2ccc(C(C)=O)cc2)CC1	?	9.2	-4.6	18481*
CSc1nc(N)nc2c1ncn2CC(=O)NCCNc1ccc([N+](=O)[O-])cn1	-0.5	1.9	7.1	3364
O=C(Nc1cccc(-c2nc3ccccc3[nH]2)c1)c1ccco1	-4.4	-7.1	-7.7	25261*
C[C@H]1CN([C@@H](C)CO)C(=O)c2cc(Br)cnc2O[C@@H]1CN(C)C(=O)Nc1ccc(C(F)(F)F)cc1	-0.2	-5.4	-2.5	3052
COC(=O)c1c(NC(C)=O)sc2c1CCCC2	-1.6	-32.3	-9.8	4342
CN(C)c1ccc(CNC(=O)C2(C)Cc3c(-c4cccc(C(F)(F)F)c4)ccnc3O2)cc1 (stereo not drawn)	-0.8	-5.2	-5.2	3597
Cc1ccc(C(=O)NNC(=O)c2cc(OCC(F)(F)F)ccc2OCC(F)(F)F)cc1	?	-8.7	-1.6	21489*
O=S(=O)(NCCSc1ccc(Cl)cc1)c1ccc(F)cc1	-0.1	-3.7	-2.1	16419*
O=C1C2CC=CCC2C(=O)N1Cc1nnc(-c2ccccc2Br)o1 (stereo not drawn)	-0.4	3.5	-5.4	4349
CC(=O)NCCOC(=O)Nc1ccncc1	6.0	9.1	-16.2	20618*
O=C1CC(N(Cc2ccc3c(c2)OCO3)C(=O)Nc2ccc(F)cc2)C(=O)N1c1ccccc1 (stereo not drawn)	?	2.0	-0.4	23094*
O=C(NNC(=O)C1CCCCC1)c1cnccn1	2.6	4.3	0.8	22696*
O=C(Nc1cccnc1)c1cnn2cccnc12	-1.8	-6.9	-9.6	9535
Nc1nnc(CC2=CCCCC2)s1	-1.7	-2.9	-9.2	22203*
O=C(CSc1nnc(-c2ccncc2)o1)Nc1ccc(F)c(F)c1	1.8	5.3	2.4	4831
SMILES	BoNT-A LC inh2	BoNT-F LC inh	Anthrax LF prot	Autofluor counter
Cc1ccccc1NC(=S)NNC(=O)c1ccoc1C	-5.0	-6.1	0.0	24040*
Clc1ccc(Nc2nc3ccccc3n3nnnc23)cc1	1.0	0.9	-2.6	20275*
CC(C)(C)c1ccc(C(=O)NC(=O)CSc2n[nH]c(N)n2)cc1	0.2	6.7	2.3	3065
O=S(=O)(NCc1ccccc1)c1cccc(S(=O)(=O)N2CCOCC2)c1	2.3	3.6	-0.8	21829*
Cc1ccc(Cl)c(NC(=O)COC(=O)c2nn(C)c(=O)c3ccccc23)c1Cl	2.0	-7.2	-2.6	6124
CCC(NC(=O)CSc1nnnn1C1CC1)c1ccc(Br)cc1 (stereo not drawn)	-0.5	-14.3	-10.6	3848
CCn1c(SCC(=O)c2ccc3c(c2)Cc2ccccc2-3)nnc1-c1ccc(N)cc1	-1.7	-0.5	-9.8	23475*
CC(=O)c1ccc(NC(=O)CSc2nc(C3CC3)nc3ccccc23)cc1	1.9	-16.7	-4.0	4092
COC(=O)CSC(C(=O)Nc1ccc(C)c(C)c1)c1ccccc1 (stereo not drawn)	0.4	-0.4	-1.4	22778*
CCOc1ccc(NC(=O)N2CCN(S(C)(=O)=O)CC2)cc1	-0.8	-4.6	-9.4	3272
CCCCOC(=O)Nc1cccc(Cl)c1C	-2.3	-4.3	-3.2	21233*
Cc1noc(C)c1CSCC(=O)Nc1cccc(C(F)(F)F)c1	2.2	-5.1	5.7	8824
Cc1ccc(C)c(OCCCN2CCNCC2)c1	0.8	-39.1	6.5	4092
O=C(NCc1ccc2c(c1)OCO2)c1ccccc1Cl	-1.0	-3.4	-6.3	6446
Cn1c(=O)cc(OCCCC(=O)Nc2ccccn2)c2ccccc21	1.1	-0.3	-2.2	22529*
COc1ccc(-c2n[nH]c(C)c2-c2cscn2)c(O)c1	-1.4	-7.9	7.5	4377
COc1ccccc1NC(=O)COC(=O)c1ccc2ccccc2n1	-0.3	-10.8	-3.6	5742
COC(=O)c1ccc2c(c1)NC(=O)C(N1CCCC1)S2 (stereo not drawn)	2.1	3.0	2.7	19419*
CC(C)C(=O)NC(Nc1ccccc1F)C(Cl)(Cl)Cl (stereo not drawn)	4.5	6.0	2.0	21522*
Oc1ccc(C[C@H]2CNCCN2CC2(c3ccccc3)CC2)cc1	-1.2	-7.3	-8.3	3040
CCCNC(=O)C1(C)CCCN(C(=O)c2ccc(F)cc2Cl)C1 (stereo not drawn)	0.2	-3.3	-1.4	3954
COc1cccc(-c2cc(C(=O)NCc3ccco3)no2)c1	-2.8	-4.6	-3.2	24153*
CC(=O)OCCCN1C(=O)c2ccc(Br)cc2C1=O	?	1.1	-9.5	22144*
C=Cc1c(C)c2cc3[nH]c(cc4nc(cc5nc(cc1[nH]2)C(C)=C5CCC(=O)O)C(CCC(=O)O)=C4C)c(C)c3C=C	42.9*!	-8.9	7.5	6983
Cc1ccc(OCCC(=O)N(CC(=O)Nc2ccccc2C(F)(F)F)Cc2ccco2)cc1	-0.8	2.2	-4.7	5422
SMILES	BoNT-A LC inh2	BoNT-F LC inh	Anthrax LF prot	Autofluor counter
Nc1nnc(C(=O)c2ccccc2N)s1	-1.7	-3.1	-0.5	21252*
Cc1ccc(C)n1-n1c(C)nc2scc(-c3ccccc3)c2c1=O	-1.6	-1.7	-3.1	21049*
Cc1ccc(CNC(=O)c2ccc(N3CCCC3=O)cc2)cc1	0.5	2.5	2.9	11293
O=c1ccnc(SCc2ccccc2Cl)[nH]1	-0.5	-0.1	0.8	16496*
O=C(COc1ccc(Br)cc1Cl)N1CCN(c2ncccn2)CC1	1.8	9.6	-4.1	2736
CNC(=O)c1nn(-c2ccc(C)cc2)ccc1=O	0.2	-4.9	-2.6	2354
CC1(C)Oc2ccc3ccc(=O)oc3c2/C(=C/NNC(N)=S)C1=O	-3.8	8.9	10.4	3674
CCC(C)c1ccccc1NC(=O)c1cccnc1 (stereo not drawn)	-2.4	-3.3	-5.0	23335*
CCN1C(=O)c2ccc(C(=O)O)cc2C1=O	-0.6	-28.8	-8.2	3688
